A short description of experiment [1]: Nuclear factor erythroid 2-related factor 2/antioxidant responsive element (Nrf2/ARE) small molecule agonists: qHTS cell viability counter screen in human keratinocytes (AID 1919968; active means well fitted curve in the direction sought with a large enough effect in the repeat runs; an effect the other way counts as inactive or inconclusive; further: nearly all actives have a fitted effect of over 55% in size). Summed up:
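KeratinoSens cells (HaCaT keratinocytes stably carrying an ARE-luciferase reporter) were seeded at 1,500 cells/well and rested 5 h at 37 C/5% CO2. They were then exposed to compounds in DMSO for 23 h. Viability was read by CellTiter-Fluor fluorescence after 1 h.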
For orientation: Quantitative high-throughput screening tests each substance at several concentrations.

A short description of experiment [2]: Nuclear factor erythroid 2-related factor 2/antioxidant responsive element (Nrf2/ARE) small molecule agonists: luciferase reporter gene qHTS assay in human keratinocytes (AID 1919969). Further: nearly all actives have a fitted effect of over 35% in size. Further: potency means the concentration at half of the fitted maximal effect. On the technique in general: Reporter assays use an easily measured gene product as a stand-in for the process of interest.
In experiment [3] the target is Gonadotropin-releasing hormone receptor (Homo sapiens) (UniProt P30968). Nature of the experiment: Human gonadotropin-releasing hormone receptor (GnRHR) small molecule agonists, calcium flux assay in GnRHR-HEK293 cells (AID 1920063). Further: nearly all actives have a fitted effect of over 35% in size. Further: potency means the concentration at half of the fitted maximal effect. Summed up: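 HEK293 cells stably expressing human GnRHR were plated 18 h at 37 °C, loaded with calcium dye 1 h at 37 °C, then given compound in agonist mode; fluorescence (Ex/Em 480/540) read kinetically for 3 min at 1 s intervals.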
Chain of Gonadotropin-releasing hormone receptor (Homo sapiens) (P30968 whole entry, looked up): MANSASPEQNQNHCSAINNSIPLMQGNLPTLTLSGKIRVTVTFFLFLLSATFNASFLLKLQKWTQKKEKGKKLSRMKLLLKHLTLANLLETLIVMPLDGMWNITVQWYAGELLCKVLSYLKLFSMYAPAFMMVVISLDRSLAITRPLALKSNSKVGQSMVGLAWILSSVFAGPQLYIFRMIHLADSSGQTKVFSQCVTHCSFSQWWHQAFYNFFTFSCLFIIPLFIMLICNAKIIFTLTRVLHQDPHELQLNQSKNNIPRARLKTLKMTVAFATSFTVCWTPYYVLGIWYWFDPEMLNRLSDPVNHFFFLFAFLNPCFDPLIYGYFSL
For orientation: Calcium assays in cells follow changes in intracellular calcium, usually with a dye or a luminescent sensor.

In experiment [4] the target is KiSS-1 receptor (Homo sapiens) (UniProt Q969F8). The experiment in a line: Human kisspeptin (KISS1R) small molecule agonists, calcium flux assay in KISS1R-HEK293 cells (AID 1920064; active means well fitted curve in the direction sought with a large enough effect in the repeat runs; an effect the other way counts as inactive or inconclusive). An outline of the steps:
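HEK293 cells stably expressing human KISS1R were plated 18 h at 37 °C, loaded with calcium dye for 1 h at 37 °C, then given compound by pin tool. Fluorescence (Ex/Em 480/540) was read kinetically for 3 min.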

The nature of experiment [5]: G protein-coupled receptor (GPCR) small molecule agonists, calcium flux assay: HEK293 wild type cell line counter screen (AID 1920065). Summed up: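 Cells were plated and cultured 18 h at 37 C/5% CO2, then loaded with calcium dye for 1 h at 37 C. Compounds in DMSO were pin-transferred in agonist mode, and fluorescence (Ex/Em 480/540) was read kinetically for 3 min at 1 s intervals.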

A short description of experiment [6]: p53 small molecule agonists, cell-based qHTS assay with human liver microsomes (AID 1963577). An outline of the steps:
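Compounds act here after metabolic activation: human liver microsomes and NADPH, both at 0.5 mg/mL final, were co-added to p53RE-bla cells. Incubation ran 16 h at 37 C, followed by LiveBLAzer detection.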

The nature of experiment [7]: p53 small molecule agonists, cell-based qHTS assay with rat liver microsomes (AID 1963578). Further: potency means the concentration at half of the fitted maximal effect. Summed up: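 Read-out is beta-lactamase reporter fluorescence (LiveBLAzer, 2 h, room temperature, dark) in p53RE-bla cells treated 16 h at 37 C with compound, rat liver microsomes and NADPH, both 0.5 mg/mL final.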
A short description of experiment [8]: p53 small molecule agonists, cell-based qHTS assay with human liver microsomes: qHTS cell viability counter screen (AID 1963579). Further: nearly all actives have a fitted effect of over 45% in size. An outline of the steps:
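Cells carrying the p53 response-element beta-lactamase reporter are treated for 16 h at 37 C with test compounds in the presence of human liver microsomes and NADPH (both 0.5 mg/mL final); ATP-based CellTiter-Glo luminescence then reports viability.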

Experiment [9] can be described thus: p53 small molecule agonists, cell-based qHTS assay with rat liver microsomes: qHTS cell viability counter screen (AID 1963580). Further: nearly all actives have a fitted effect of over 45% in size. Summed up: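 p53RE-bla HCT-116 cells were exposed 16 h at 37 C to compounds with rat liver microsomes (0.5 mg/mL) and NADPH (0.5 mg/mL). Viability was measured in the same wells as ATP content by CellTiter-Glo luminescence.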
The nature of experiment [10]: p53 small molecule agonists, cell-based qHTS assay: qHTS cell viability counter screen (AID 1963581). Further: nearly all actives have a fitted effect of over 45% in size. An outline of the steps:
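p53RE-bla HCT-116 cells were exposed to compounds for 16 h at 37 C; after the beta-lactamase FRET read in the same wells, CellTiter-Glo was added and luminescence (intracellular ATP) read after 30 min at room temperature.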

Experiment [11] addresses 5-hydroxytryptamine receptor 2A (Homo sapiens) (UniProt P28223). The experiment in a line: 5-hydroxytryptamine receptor 2A (HTR2A) small molecule antagonists, cell-based qHTS assay (AID 1963586). Further: nearly all actives have a fitted effect of over 45% in size. An outline of the steps: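 Antagonist-mode intracellular calcium assay: DOI (4 nM) added after 5 min compound pre-incubation at room temperature to dye-loaded HTR2A-CHO cells. Fluorescence followed for 3 min, sampled every second.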

Experiment [12] has the same target. Nature of the experiment: 5-hydroxytryptamine receptor 2A (HTR2A) small molecule agonists, cell-based qHTS assay (AID 1963587). Further: nearly all actives have a fitted effect of over 30% in size. Summed up: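 CHO cells stably expressing human HTR2A, plated 18 h, loaded with calcium dye 1 h at 37 C. Agonist mode: compounds added and intracellular calcium fluorescence recorded kinetically for 2 min at 1 sec intervals.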
Experiment [13] concerns the target Muscarinic acetylcholine receptor M1 (Homo sapiens) (UniProt P11229). The experiment in a line: Cholinergic receptor muscarinic 1 (CHRM1) small molecule antagonists, cell-based qHTS assay (AID 1963588). Further: nearly all actives have a fitted effect of over 40% in size. An outline of the steps: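 CHRM1-CHO calcium-flux assay, antagonist mode. Cells were seeded 18 h, dye-loaded 1 h at 37 C and given compound for 5 min at RT, then acetylcholine was added at 50nM. FDSS fluorescence was read 3 min; 15 concentrations, three runs.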

Experiment [14] in a line: cAMP Responsive Elements (CRE) small molecule agonists, cell-based qHTS assay (AID 1963590). Summed up:
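CRE-bla HEK 293T cells in DMEM with 10% dialyzed FBS, NEAA, pyruvate and 25 mM HEPES were plated 18 h at 37 C/5% CO2, then exposed to compounds in DMSO for 3 h before LiveBLAzer B/G FRET substrate addition.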

Experiment [15] is described as follows: cAMP Responsive Elements (CRE) small molecule antagonists, cell-based qHTS assay (AID 1963591; active means well fitted inhibition curve with a large enough effect in the signal ratio in the repeat runs, not every such curve was filed as active; the % refers to the signal ratio). An outline of the steps: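 CRE-bla HEK293T cells were plated 18 h at 37 °C/5% CO2, pinned with compound in DMSO, then stimulated with NKH477 at 0.25 uM final for 3 h. LiveBLAzer B/G FRET substrate was added and plates incubated 2 h at room temperature.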
Experiment [16] has as its target Beta-2 adrenergic receptor (Homo sapiens) (UniProt P07550). Nature of the experiment: Adrenergic beta2 receptor (ADRB2) small molecule antagonists, cell-based qHTS assay (AID 1963592). Further: series mostly up to about 92 µM; nearly all actives have a fitted effect of over 50% in size. An outline of the steps: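 Cells (CHO, stable ADRB2 overexpression) incubated 18-20hr at 37C; compounds added from DMSO; agonist mix (1nM isoproterenol, 100uM IBMX, 25uM Ro-20-1724) added; 0.5hr RT; d2-cAMP and anti-cAMP-cryptate added; 1hr RT; 665/615 nm read.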

Experiment [17] has the same target. Nature of the experiment: Adrenergic beta2 receptor (ADRB2) small molecule agonists, cell-based qHTS assay (AID 1963593).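 Further: CHO cells stably overexpressing human ADRB2.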 An outline of the steps:
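CHO cells stably over-expressing ADRB2 were plated overnight at 37C, then dosed with compounds plus a stimulation mix containing 100uM IBMX and 25uM Ro-20-1724 for 0.5hr at room temperature. cAMP was measured by HTRF competition, 1hr.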

Experiment [18] deals with D(2) dopamine receptor (Homo sapiens) (UniProt P14416). Nature of the experiment: Dopamine D2 receptor (DRD2) small molecule agonists, cell-based qHTS assay (AID 1963594). Further: nearly all actives have a fitted effect of over 35% in size. An outline of the steps:
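HEK293 cells stably expressing human DRD2, pre-treated with PDE inhibitor Ro20-1724 (0.1 mM final) and compound 10 min at room temperature, then stimulated with NKH477 (200nM […]) for 30 min. cAMP read by HTRF (665/620 nm).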

For experiment [19] the target is unchanged. The experiment in a line: Dopamine D2 receptor (DRD2) small molecule antagonists, cell-based qHTS assay (AID 1963595; active means well fitted inhibition curve with a large enough effect in the signal ratio in the repeat runs, with a control signal flat; the % refers to the signal ratio; further: potency means the concentration at half of the fitted maximal effect). Summed up:
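HTRF cAMP read-out at 665 and 620 nm emission (340 nm excitation). Antagonist mode: compounds were tested against 12 nM quinpirole in DRD2-HEK293 cells, with 200 nM NKH477 raising cAMP and 0.1 mM Ro20-1724 blocking its breakdown.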

Experiment [20] is described as follows: p53 small molecule agonists, cell-based qHTS assay (AID 1963582; active means well fitted activation curve with a large enough effect in the signal ratio in the repeat runs, not every such curve was filed as active; the % refers to the signal ratio; further: potency means the concentration at half of the fitted maximal effect). An outline of the steps:
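p53RE-bla beta-lactamase reporter cells rested 5 h at 37 C/5% CO2, then received compounds in DMSO by pin transfer and were incubated 16 h at 37 C. LiveBLAzer B/G FRET substrate was loaded for 2 h at room temperature before fluorescence reading.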

Several values for one entry are separate records, joined by “and”; a condition that tells them apart may be missing. Equal entries are not always repeated. Inconclusive results are not listed. The source holds several records for some structures; these can differ, active in one and inactive in another. Activity calls are given as the source filed them. Unless noted, the call rests on the fitted dose curve. Peptide text beside a SMILES is read from it.

Chain of Muscarinic acetylcholine receptor M1 (Homo sapiens) (P11229 whole entry, looked up): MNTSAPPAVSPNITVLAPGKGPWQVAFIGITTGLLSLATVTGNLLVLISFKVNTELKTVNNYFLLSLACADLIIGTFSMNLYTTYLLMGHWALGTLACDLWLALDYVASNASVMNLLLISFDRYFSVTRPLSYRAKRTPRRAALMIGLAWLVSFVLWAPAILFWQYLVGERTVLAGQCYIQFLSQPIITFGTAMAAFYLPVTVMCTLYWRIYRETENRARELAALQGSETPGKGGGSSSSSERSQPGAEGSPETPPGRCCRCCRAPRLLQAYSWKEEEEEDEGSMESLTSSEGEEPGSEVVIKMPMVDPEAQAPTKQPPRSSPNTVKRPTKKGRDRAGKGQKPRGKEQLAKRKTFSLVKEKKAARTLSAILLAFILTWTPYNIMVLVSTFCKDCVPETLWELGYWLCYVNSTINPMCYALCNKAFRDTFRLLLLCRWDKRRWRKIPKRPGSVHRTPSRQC
Chain of Beta-2 adrenergic receptor (Homo sapiens) (P07550 whole entry, looked up): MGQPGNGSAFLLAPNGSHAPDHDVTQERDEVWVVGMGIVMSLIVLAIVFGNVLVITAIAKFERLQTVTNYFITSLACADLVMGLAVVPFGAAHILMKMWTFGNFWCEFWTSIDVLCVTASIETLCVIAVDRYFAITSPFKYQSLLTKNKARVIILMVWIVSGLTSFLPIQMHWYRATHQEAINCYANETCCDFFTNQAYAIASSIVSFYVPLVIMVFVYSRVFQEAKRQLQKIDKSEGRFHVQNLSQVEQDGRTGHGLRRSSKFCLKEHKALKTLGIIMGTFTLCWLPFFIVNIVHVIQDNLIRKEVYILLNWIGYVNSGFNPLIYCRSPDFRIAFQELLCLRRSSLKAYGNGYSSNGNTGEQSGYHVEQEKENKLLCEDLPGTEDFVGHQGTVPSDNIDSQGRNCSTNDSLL
Chain of D(2) dopamine receptor (Homo sapiens) (P14416 whole entry, looked up): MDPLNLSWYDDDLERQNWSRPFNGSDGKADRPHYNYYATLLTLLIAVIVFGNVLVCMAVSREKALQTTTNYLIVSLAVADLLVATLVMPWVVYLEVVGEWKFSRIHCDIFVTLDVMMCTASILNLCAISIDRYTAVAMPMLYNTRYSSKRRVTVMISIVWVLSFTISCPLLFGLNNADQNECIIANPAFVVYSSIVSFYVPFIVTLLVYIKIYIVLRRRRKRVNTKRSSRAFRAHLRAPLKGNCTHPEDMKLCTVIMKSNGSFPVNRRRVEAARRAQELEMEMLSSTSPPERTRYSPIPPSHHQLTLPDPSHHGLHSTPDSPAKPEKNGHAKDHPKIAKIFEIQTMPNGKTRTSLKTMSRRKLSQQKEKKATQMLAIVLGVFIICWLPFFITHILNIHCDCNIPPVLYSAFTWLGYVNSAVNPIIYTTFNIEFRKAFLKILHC
Chain of KiSS-1 receptor (Homo sapiens) (Q969F8 whole entry, looked up): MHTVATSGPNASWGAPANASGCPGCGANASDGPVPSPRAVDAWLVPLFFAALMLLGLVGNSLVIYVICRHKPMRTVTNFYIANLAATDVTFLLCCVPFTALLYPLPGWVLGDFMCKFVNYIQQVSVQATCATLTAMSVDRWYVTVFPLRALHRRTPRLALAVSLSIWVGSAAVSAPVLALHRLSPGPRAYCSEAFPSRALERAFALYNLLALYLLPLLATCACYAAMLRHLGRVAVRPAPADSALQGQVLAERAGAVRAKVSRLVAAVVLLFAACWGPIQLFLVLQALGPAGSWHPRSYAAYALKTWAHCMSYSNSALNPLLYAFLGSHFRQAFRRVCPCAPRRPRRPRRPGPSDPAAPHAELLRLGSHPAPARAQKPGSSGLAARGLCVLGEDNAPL
Chain of 5-hydroxytryptamine receptor 2A (Homo sapiens) (P28223 whole entry, looked up): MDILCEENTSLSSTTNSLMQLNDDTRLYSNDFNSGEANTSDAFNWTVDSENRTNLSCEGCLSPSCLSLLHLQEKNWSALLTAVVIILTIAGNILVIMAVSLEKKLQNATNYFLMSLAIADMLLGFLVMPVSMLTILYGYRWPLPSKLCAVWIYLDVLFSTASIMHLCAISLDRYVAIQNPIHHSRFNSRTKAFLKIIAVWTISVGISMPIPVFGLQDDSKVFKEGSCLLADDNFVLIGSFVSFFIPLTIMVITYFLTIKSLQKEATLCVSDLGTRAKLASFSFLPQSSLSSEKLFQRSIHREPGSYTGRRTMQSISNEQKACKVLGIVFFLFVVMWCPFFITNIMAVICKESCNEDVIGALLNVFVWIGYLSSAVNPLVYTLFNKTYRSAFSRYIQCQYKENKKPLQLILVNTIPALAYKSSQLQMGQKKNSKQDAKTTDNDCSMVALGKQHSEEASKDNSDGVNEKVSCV

Regarding `COC(=O)[C@H](Cc1ccccc1)NC(=O)[C@@H](N)CC(=O)O` (H-Asp-Phe-OMe), the Potency result in [1], in experiment [2], in [3], in experiment [4], in experiment [5] and in [6] was “inactive” throughout. The Potency result in experiment [7], in [8], in experiment [9], in [10], in experiment [11] and in [12] was “inactive” throughout. Also, the Potency entry in experiment [13], in [14], in experiment [15], in [16], in experiment [17] and in experiment [18] was “inactive” in each case. The Potency entry in experiment [19] is “inactive”.

With `C[C@](N)(Cc1ccc(O)c(O)c1)C(=O)O`, the Potency entry in experiment [1], in experiment [2], in experiment [3], in [4], in [5] and in [6] was “inactive” in each case. The Potency entry in experiment [7], in [8], in [9], in experiment [10], in experiment [20] and in experiment [14] was “inactive” in each case. The Potency entry in experiment [15], in experiment [16], in experiment [18] and in [19] was “inactive” in each case.

For `c1ccc2c(c1)c1cccc3ccc4cccc2c4c31`, the Potency entry in experiment [1], in experiment [2], in experiment [3], in experiment [4], in [5] and in experiment [6] was “inactive” each time. Also, the Potency result in experiment [8], in experiment [9], in experiment [10], in [14], in [15] and in experiment [16] was “inactive” each time. The Potency result in [18] and in [19] was “inactive” each time. For the same molecule, the Potency in [7] is 32.2 µM (active); in [20], 45.4 µM (active) and inactive.

Turning to `CNC[C@H](O)c1ccc(O)c(O)c1`, the Potency entry in experiment [1], in [2], in [4], in experiment [5], in [6] and in [7] was “inactive” in each case. Further, the Potency result in experiment [8], in [9], in experiment [10], in experiment [20], in experiment [15] and in experiment [18] was “inactive” each time. The Potency in [3] is 110 nM (active) and 233 nM (active); in experiment [19], 13 µM (active).

For the molecule `C=CCNC(N)=S`, the Potency entry in [1], in experiment [2], in experiment [3], in experiment [4], in experiment [5] and in experiment [6] was “inactive” throughout. Besides, the Potency result in [7], in [8], in [9], in [10], in [11] and in experiment [12] was “inactive” throughout. For the same molecule, the Potency result in experiment [13], in experiment [14], in experiment [16] and in [19] was “inactive” in each case.

For `O=C(O)CCCCC1CCSS1` (stereo unspecified), the Potency result in [1], in experiment [3], in experiment [4], in experiment [5], in experiment [6] and in [7] was “inactive” throughout. The Potency result in [8], in experiment [9], in experiment [10], in [20], in [14] and in experiment [16] was “inactive” in each case. For the same molecule, the Potency result in [17] and in experiment [19] was “inactive” in each case. Further, the Potency in experiment [2] is 5.44 µM (active) and inactive.

Consider `CCCCC(CC)COC(=O)c1ccc(N(C)C)cc1` (stereo unspecified), for which the Potency result in [1], in [3], in experiment [4], in experiment [5], in experiment [6] and in experiment [7] was “inactive” each time. The Potency entry in [8], in experiment [9], in experiment [10], in experiment [11], in [12] and in experiment [13] was “inactive” throughout. In addition, the Potency entry in experiment [14], in experiment [15], in experiment [16], in experiment [17], in experiment [18] and in experiment [19] was “inactive” in each case. Also, the Potency in experiment [2] is 30.8 µM (active) and 54.5 µM (active) and inactive.

`NC(N)=NC(=O)c1nc(Cl)c(N)nc1N`: the Potency entry in [1], in experiment [2], in experiment [3], in [4], in experiment [5] and in experiment [6] was “inactive” each time. Besides, the Potency result in experiment [7], in experiment [8], in experiment [9], in experiment [10], in [20] and in experiment [14] was “inactive” throughout. For the same molecule, the Potency result in experiment [15], in experiment [16], in experiment [17] and in experiment [19] was “inactive” in each case.

For the origin of these results see PubChem BioAssay (Tox21).
